# The panel holds about 79,000 compounds, 15% with a hit somewhere; the sample as a whole holds those more often. Calls of active or inactive are those of the source. Cut-off read from the data, not from the text of the source: active = growth inhibition above about 70%; inactive = the rest.
# Assay: NCI Yeast Anticancer Drug Screen. Data for the bub3 strain (AID 167)
# Settings: S. cerevisiae bub3 mutant strain, hits give high values
# Protocol: Growth inhibition of yeast strains with defined genetic alterations is measured as a screen for potential anti-cancer activity. Selected strains with alterations in DNA damage repair or cell cycle control were exposed to compounds and growth inhibition was measured relative to vehicle treated controls. The strain used in this assay is bub3
# [1] = at 5.0 µM (retest, dose inferred, filed as 0.5)
# [2] = at 50.0 µM (retest, dose inferred, filed as 5.0)
SMILES,growth inhibition (at 1.2 µM),growth inhibition (at 3.7 µM),growth inhibition [1],growth inhibition (at 11.0 µM),growth inhibition (at 33.0 µM),growth inhibition [2],growth inhibition (at 50.0 µM),growth inhibition (at 100.0 µM)
Cc1ccc(C2C(Cl)C(=O)N2n2cnc3ccccc3c2=O)cc1 (stereo not given),-10% (inactive),-7% (inactive),33% (inactive),3% (inactive),46% (inactive),84% (active),68.6% (inactive),62% (inactive)
OC1(c2ccccc2)CSC2=Nc3ccccc3C3CCN1N23 (stereo not given),-56% (inactive),-54% (inactive),19% (inactive),-43% (inactive),58% (inactive),11% (inactive),73.7% (active),91% (active)
CC(=O)Oc1cc(-c2cc(OC(C)=O)c(OC(C)=O)c3ccccc23)c2ccccc2c1OC(C)=O,3% (inactive),4% (inactive),17% (inactive),7% (inactive),26% (inactive),93% (active),86.8% (active),87% (active)
CN(C)CCn1c2c3ccccc3ccc2c2oc(=O)c3ccccc3c21,-8% (inactive),10% (inactive),3% (inactive),19% (inactive),93% (active),95% (active),86.8% (active),95% (active)
CC(=O)N/N=C/C(C)(C)C(C)(C)/C=N/NC(C)=O,-1% (inactive),-4% (inactive),0% (inactive),-4% (inactive),-7% (inactive),16% (inactive),35.4% (inactive),16% (inactive)
